Source: PubChem
ERa SRC1 pot – ER-alpha (human) coactivator binding potentiation; TR-FRET ERalpha-LBD/SRC-Cy5 coactivator binding, 2 h; 100 = basal binding, no effect; coactivator binding (% of control), % at 25.6 µM; hit rate 1.3% among 86,000; in the data active means activity above about 200%;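 further: binding measured in presence of low estradiol as agonist stimulus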
FAK blocker – FAK (human) kinase inhibition; hit rate 0.84% among 97,000; inhibition, %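 (tested at 7 µM)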; biochemical FAK kinase activity assay; Q05397; AID 727; in the data active means inhibition above about 19%
Smad3 FoxH1 inh – inhibitors of human Smad3 transcription factor binding. P84022. TR-FRET Smad3/Dy647-FoxH1 peptide binding, europium anti-His. inhibition, % at 25 µM. hit rate 0.29% among 88,000. AID 630;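 active means compounds that reduce the energy-transfer binding signal between the protein and its labelled peptide by more than half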
ERb coact inh – ER-beta (human) coactivator binding inhibition | Q92731 | hit rate 1.3% among 86,000 | inhibition, % at 25.6 µM | TR-FRET ER-beta LBD / SRC1-Cy5 peptide binding; receptor agonist-loaded with 1 µM estradiol;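 active means compounds whose percent inhibition of the receptor-coactivator binding signal exceeds about 50% in the single-dose screen, limit read from the data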
Target sequence (Q92731 whole entry, looked up, the tested form may be a part): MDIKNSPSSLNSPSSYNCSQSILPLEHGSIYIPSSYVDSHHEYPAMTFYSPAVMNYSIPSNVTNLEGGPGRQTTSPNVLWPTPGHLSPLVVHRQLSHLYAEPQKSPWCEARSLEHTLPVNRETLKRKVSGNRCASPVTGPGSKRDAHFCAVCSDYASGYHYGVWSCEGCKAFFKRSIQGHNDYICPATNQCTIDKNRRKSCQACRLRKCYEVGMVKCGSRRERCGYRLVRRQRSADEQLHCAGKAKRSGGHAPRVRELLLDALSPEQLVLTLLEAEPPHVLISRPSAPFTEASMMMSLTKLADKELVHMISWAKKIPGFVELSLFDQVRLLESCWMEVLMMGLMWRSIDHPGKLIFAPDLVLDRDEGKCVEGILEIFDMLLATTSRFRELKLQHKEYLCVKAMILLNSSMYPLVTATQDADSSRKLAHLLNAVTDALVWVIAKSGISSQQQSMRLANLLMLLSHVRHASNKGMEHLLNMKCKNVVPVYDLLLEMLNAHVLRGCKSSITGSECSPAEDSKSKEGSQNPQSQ
ERa SRC1 inh – blocks coactivator binding to human estrogen receptor alpha; AID 629; P03372; inhibition, % at 25.6 µM; hit rate 1.7% among 86,000; TR-FRET ER-alpha LBD / SRC-1 peptide, estradiol-bound; in the data active means inhibition above about 50%
Of the large screens only hits and unclear results are named; the others gave an inactive call; [ ] = another dose, or the depositor's remark. An excerpt weighted towards active compounds, which were near 3.3% of everything screened.

N#Cc1c(N)oc(-c2ccco2)c1-c1ccco1	ERb coact inh 54.8[fluorescence artefact?]
CCc1ccc(Cn2nnc(C(=O)NCc3ccccc3OC)c2N)cc1	ERa SRC1 pot 206.4
O[C@H]([C@H](O)[C@@H](O)c1nc2ccccc2[nH]1)[C@@H](O)c1nc2ccccc2[nH]1	none (no result: ERa SRC1 pot, FAK blocker, ERb coact inh, ERa SRC1 inh)
C1=C(c2ccc(-c3ccccc3)cc2)Nc2ncnn2C1c1ccco1 (stereo not given)	ERa SRC1 inh 69[fluorescence artefact?]
Cn1cnnc1SCC(=O)c1ccco1	none
CC(C)CC(=O)Nc1ccc(C(=O)COc2ccc(-c3nnco3)cc2)cc1	ERa SRC1 inh 70
O=[N+]([O-])c1cccc(/C=N/Nc2ccc3ccccc3n2)c1O	none (no result: ERa SRC1 pot, FAK blocker, ERb coact inh, ERa SRC1 inh)
O=CN1CCN(C[C@H](O)CN2CCCCC2)CC1	none (no result: ERa SRC1 pot, FAK blocker, ERb coact inh, ERa SRC1 inh)
O=C(COC(=O)CC1CCCC1)Nc1cc2c(cc1Cl)C(=O)c1ccccc1C2=O	ERa SRC1 inh 52
CCOc1ccc(C(=O)Nc2ccc(NC(=O)c3ccco3)c(Cl)c2)cc1Cl	ERa SRC1 pot 715[fluorescence artefact?]
Cc1ccc(S(=O)(=O)c2nc(S(C)(=O)=O)sc2NCC2CCCO2)cc1 (stereo not given)	ERa SRC1 pot 610.5
CC(=O)N(CCC(c1ccccc1)c1ccco1)Cc1cccs1 (stereo not given)	none
CCOc1cccc2sc(NC(=O)c3ccc(Br)s3)nc12	ERa SRC1 pot 432.9[fluorescence artefact?]
c1ccc(-c2nc(C3CCCCC3)no2)cc1	ERb coact inh 68
CCCCn1c(NC(C)=O)c(C#N)c2nc3ccccc3nc21	none
CCCn1cnc2c(SCC(=O)O)nc(N)nc21	none (no result: ERa SRC1 pot, FAK blocker, ERb coact inh, ERa SRC1 inh)
NC(=O)c1ccsc1NC(=O)c1ccc(S(=O)(=O)N2CCCCC2)cc1	none
O=C(N/N=C/c1ccc([N+](=O)[O-])s1)c1cccc(Br)c1	FAK blocker 21, ERa SRC1 inh 76[fluorescence artefact?]
NS(=O)(=O)c1cc2c(cc1Cl)NC=NS2(=O)=O	ERb coact inh 94.4[fluorescence artefact?] (no result: FAK blocker)
N#Cc1cc2ccccc2nc1SCC(=O)Nc1ccc(S(=O)(=O)N2CCCC2)cc1	ERa SRC1 pot 289[fluorescence artefact?]
Nc1ccc2oc(-c3ccc4nc[nH]c4c3)nc2c1	ERa SRC1 inh 77.0[fluorescence artefact?]
CCOC(=O)c1ccc(NC(=O)COc2ccc(-n3cnnn3)cc2)cc1	ERb coact inh 81.6[fluorescence artefact?], ERa SRC1 inh 90.6[fluorescence artefact?]
CN1CCc2c(sc3c2c(=O)n(-c2ccccc2)c2nnc(SCc4ccc(Cl)cc4)n32)C1	ERa SRC1 pot 314
COC(=O)c1ccc2c(c1O)C(=O)c1ccccc1C2=O	none (no result: ERa SRC1 pot, Smad3 FoxH1 inh, ERb coact inh, ERa SRC1 inh)
CC(=O)Nc1nonc1-c1nc2ccccc2n1CC1CC1	none
Cc1cc(C)c2nc(SCC(=O)Nc3ccc(S(=O)(=O)N4CCCC4)cc3)c(C)cc2c1	none
N=c1c(C(=O)NCc2ccco2)cc2c(=O)n3ccccc3nc2n1Cc1ccc(Cl)cc1	ERb coact inh 58[fluorescence artefact?], ERa SRC1 inh 80[fluorescence artefact?]
COc1ccc2[nH]c3nc(SCC(=O)NNC(=O)c4ccc(OC)c(OC)c4)nnc3c2c1	none (no result: ERa SRC1 pot, Smad3 FoxH1 inh, ERb coact inh, ERa SRC1 inh)
Cc1nnc(Oc2ccccc2F)c2ccccc12	ERa SRC1 inh 50.6
COc1ccc(C(=O)Nc2nccs2)cc1OC	none (no result: FAK blocker)
O=c1c[n+](CC[n+]2cc(=O)o[nH]2)[nH]o1	none (no result: ERa SRC1 pot, FAK blocker, ERb coact inh, ERa SRC1 inh)
COc1ccc(Br)cc1/C(C)=N/NC1=NCCN1	none
Cc1ccc(C(=O)Oc2ccc(C(=O)COC(=O)C3CC(=O)N(Cc4ccco4)C3)cc2)cc1 (stereo not given)	ERa SRC1 pot 274.1[fluorescence artefact?]
NNS(=O)(=O)c1cc(C(=O)O)cc(C(=O)O)c1	none (no result: ERa SRC1 pot, FAK blocker, ERb coact inh, ERa SRC1 inh)
COc1ccc(OCC(=O)Nc2cccc(-c3nc4ccccc4o3)c2)cc1	none
Cc1cc(=O)oc2cc(OCC(=O)Nc3nnc(CC(C)C)s3)ccc12	none
COc1ccc(-c2ccc(C#N)c(SCC(=O)OCc3ccccc3)n2)cc1OC	ERa SRC1 pot 205.6[fluorescence artefact?]
CCOc1ccc(Cn2nnc(C(=O)Nc3cc(OC)cc(OC)c3)c2N)cc1	ERa SRC1 pot 257.1[fluorescence artefact?]
CC(C)c1ccc2c(c1)CC[C@@H]1[C@](C)(CN)CCC[C@@]21C	none (no result: ERa SRC1 pot, FAK blocker, ERb coact inh, ERa SRC1 inh)
CN(C)CCNC(=O)c1ccccc1-c1ccccc1	none
C/C(N)=C(/C#N)C(=O)CSc1nnc(-c2ccccc2Br)o1	none (no result: ERa SRC1 pot, Smad3 FoxH1 inh, ERb coact inh, ERa SRC1 inh)
N#Cc1ccc(-c2ccc3c(c2)OCO3)nc1SCC(=O)OCc1ccccc1	ERa SRC1 pot 245.9[fluorescence artefact?]
CCN(CC)CCNC(=O)c1cc(Cl)c(N)cc1OC	ERb coact inh 56 (no result: FAK blocker)
O[C@@H](c1cc(-c2ccccc2)nc2c1ccc1ccccc12)[C@@H]1CCCCN1	none (no result: ERa SRC1 pot, FAK blocker, ERb coact inh, ERa SRC1 inh)
Cc1cc(N=Cc2c(CO)cnc(C)c2O)c(N=Cc2c(CO)cnc(C)c2O)cc1C.[Zn]	Smad3 FoxH1 inh 93.0 (no result: ERa SRC1 pot, FAK blocker, ERb coact inh, ERa SRC1 inh)
c1cncc(-c2nn[nH]n2)c1	ERb coact inh 63[fluorescence artefact?]
c1cncc(-c2cccnc2)c1	none
